Screening data from PubChem BioAssay.
Rv3671c protease: inhibitors of M. tuberculosis serine protease Rv3671c. 320,000 tested, 0.048% active. AID 2606. inhibition, % at 5.96 µM; in the data active = inhibition above about 38%;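 note: extracellular domain of Rv3671c used as enzyme; 0% = enzyme with DMSO and 100% = no enzyme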
Target sequence (P9WHR9 whole entry, looked up, the tested form may be a part): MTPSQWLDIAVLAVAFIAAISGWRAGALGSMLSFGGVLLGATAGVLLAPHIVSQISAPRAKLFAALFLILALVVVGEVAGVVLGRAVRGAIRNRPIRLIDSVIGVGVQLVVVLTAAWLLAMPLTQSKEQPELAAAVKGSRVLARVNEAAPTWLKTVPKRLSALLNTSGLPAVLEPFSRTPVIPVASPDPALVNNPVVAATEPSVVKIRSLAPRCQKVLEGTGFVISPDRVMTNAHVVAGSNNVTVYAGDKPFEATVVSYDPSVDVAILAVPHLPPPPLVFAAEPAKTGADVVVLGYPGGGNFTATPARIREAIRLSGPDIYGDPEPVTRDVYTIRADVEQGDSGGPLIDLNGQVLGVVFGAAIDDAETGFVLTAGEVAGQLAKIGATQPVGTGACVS
PriA SSB inh: inhibitors of Klebsiella pneumoniae PriA binding to SSB C-terminal tail; AlphaScreen SSBct-PriA binding, biotinylated peptide; inhibition, % at 33 µM; 430,000 tested, 0.6% active; in the data active = inhibition mostly above about 37%, no sharp cut-off; inactive = mostly below about 20%;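 note: plate controls were negative control peptide for no effect and reference peptide for full effect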
Mtb bLac sens: beta-lactam sensitization of Mtb H37Rv; M. tuberculosis H37Rv growth with meropenem, percent inhibition; inhibition, % at 25 µM; 330,000 tested, 0.27% active; call rule not given here;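 note: growth measured after seven days incubation then overnight dye step; 0% = bacteria only wells and 100% = bacteria with antibiotic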
UGM FP inh: inhibitors of M. tuberculosis UDP-galactopyranose mutase | P9WIQ1 | purified UGM, fluorescence polarization probe displacement | inhibition, % at 10 µM | 320,000 tested, 0.06% active; in the data active = inhibition above about 10%, passing the limit was not always enough
GDH-TPI counter: GDH-TPI coupled enzyme inhibition counter-screen; 360,000 tested, 1.2% active; inhibition, % at 4.8 µM; GDH-TPI coupled enzyme counterscreen, NADH absorbance; in the data active = inhibition above about 30%;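 note: 0% = DMSO wells and 100% = wells lacking the enzyme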
Mtb FBA inh: inhibitors of M. tuberculosis fructose-bisphosphate aldolase; 360,000 tested, 2.3% active; P9WQA3; inhibition, % at 1 µM; AID 588726; purified M. tuberculosis FBA, fluorescence read-out; in the data active = inhibition above about 27%;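 note: 0% = vehicle and 100% = reference inhibitor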
Active calls of the source: *; i = inactive; ? = inconclusive; · = not tested or not shown; + = active, no number. An excerpt weighted towards active compounds, which were near 3.2% of everything screened.

SMILES	Rv3671c protease	PriA SSB inh	Mtb bLac sens	UGM FP inh	GDH-TPI counter	Mtb FBA inh
Cc1cc(Br)ccc1NC(=O)CCC(=O)O	·	-6	·	·	·	·
O=C(COc1cccc(C(F)(F)F)c1)NCCCn1nc(-c2ccco2)ccc1=O	·	-10	·	·	·	·
COc1ccc(NC(=O)c2c(-c3c(F)cccc3Cl)noc2C)cc1[N+](=O)[O-]	·	66*	·	·	·	·
COc1ccc2sc(N(CCCN(C)C)C(=O)c3ccc(C)c(C)c3)nc2c1	·	0	·	·	·	·
C=C(C)C(=O)Nc1nnc(-c2cccs2)s1	0	-8	11	-1	8	1
C=CCc1cccc(C=NNC(=O)CCC(=O)Nc2ccc(F)cc2)c1O	·	-10	·	·	·	·
Oc1[nH]c2ccccc2c1N=Nc1ccccn1	·	-4	·	·	0	-1
O=C(c1ccsc1)N1CCC(Oc2ncccc2Br)CC1	·	-14	·	·	·	·
CC(=O)c1ccc(N2CCN(c3ccc(C(N)=O)cc3[N+](=O)[O-])CC2)cc1	3	0	3	-1	33*	-9
O=C1NC(=S)N/C1=C\c1cccc([N+](=O)[O-])c1	-1	-4	-1	-1	33*	0
N#Cc1nc(COc2ccc(Br)cc2)oc1N1CCCC1	-1	51*	4	2	6	2
CCN(CC)CCn1c(-c2ccc(C)cc2)nc(=S)c2c1CC(C)(C)OC2	-9	5	-6	0	32*	-2
CCOC(=O)c1cccc(NC(=O)CCc2nnc3ccc(N4CCCCC4)nn23)c1	-6	1	-4	0	11	+
O=C(CN1CCN(Cc2ccccc2Cl)CC1)N/N=C/C=C/c1ccco1	1	i	41	0	61*	-2
Cc1c(Cl)cccc1S(=O)(=O)N1CC(S(=O)(=O)C2CCCCC2)C1	·	-15	·	·	·	·
O=c1c(SCc2cccc([N+](=O)[O-])c2)nccn1-c1ccc(F)cc1	·	40*	·	·	·	·
CCOc1ccc(-n2c(O)c(C=Nc3ccc(N4CCOCC4)cc3)c(=O)[nH]c2=O)cc1	4	-15	3	5	32*	-1
COc1ccc(C2c3ccc(O)cc3Oc3ncn4nc(-c5ccccn5)nc4c32)cc1 (stereo not given)	-8	-7	-6	-2	36*	4
Cc1ccc(N2N=C(c3ccc(Br)cc3)CCC2=O)cc1	-9	-11	8	0	3	0
COc1ccc(C(=O)NCCc2ccc3c(c2)CCCN3C)c(OC)c1	·	62*	·	·	·	·
CCCCC1(C)Nc2ccccc2-c2nc3ccccc3n21 (stereo not given)	9	-15	12	0	8	+
N#CC(c1ccc(Cl)cc1)N1CCOCC1 (stereo not given)	1	-13	-1	4	4	1
O=c1[nH]c2cc(O)ccc2c2ccccc12	·	·	·	·	15	17
C(=NNc1nncc2ccccc12)c1ccccn1	·	51*	·	·	·	·
Nc1ccnc(-c2ccccn2)n1	·	151*	·	·	·	·
SMILES	Rv3671c protease	PriA SSB inh	Mtb bLac sens	UGM FP inh	GDH-TPI counter	Mtb FBA inh
O=c1cccnn1CCNS(=O)(=O)c1cc(C(F)(F)F)cc(C(F)(F)F)c1	·	38*	·	·	·	·
CC(C)(C)c1ccc(/C=N/Nc2ccc(C(=O)O)cc2)cc1	-1	·	5	1	42*	-3
Cc1c(C(=O)NN=Cc2ccc(O)c(Br)c2)sc(N)c1C#N	·	6	·	·	·	·
COc1ccccc1CCc1nnc(CCC(=O)N(C)Cc2cccc3ncccc23)o1	9	-8	-1	-1	-2	159*
COc1cc(/C=N/NC(=O)/C(=C\c2ccc([N+](=O)[O-])cc2)NC(=O)c2ccccc2)cc(OC)c1O	11	·	-1	-4	43*	-1
Cc1cccc(C(N)=NOC(=O)N2CCOCC2)c1	·	2	·	·	·	·
NC(=O)c1ccc(OCc2ccc3ccccc3n2)cc1	·	-3	·	·	·	·
S=C1CCC(c2ccc(Br)cc2)=NN1c1ccccc1	-8	0	97	3	33*	-1
CCOc1ccc(NC(=O)CSc2ncc(-c3ccc(F)cc3)n2Cc2ccco2)cc1	-3	43*	-12	4	4	-2
CC(=NNC(=O)c1ccc2nc[nH]c2c1)c1cccs1	·	-14	·	·	·	·
CCCC(O)=C1C(=O)CC(C)(C)CC1=Nc1ccc(OC)cc1OC	·	-12	·	·	·	·
O=C(NCCOc1ccc(-c2ccccn2)nn1)c1ccccc1C(F)(F)F	·	95*	·	·	·	·
Cc1ccc(C(=O)N/C(=C/c2ccc(-c3cccc([N+](=O)[O-])c3)o2)C(=O)NC(C)(C)C)cc1	-8	14	11	3	22	5
CCN(CC)S(=O)(=O)c1ccc(N/N=C/c2cc(OC)ccc2O)nc1	-3	·	68	1	18	-3
O=C(NCc1ccccc1Cl)NC1CC(=O)N(c2cccc(F)c2)C1 (stereo not given)	·	-11	·	·	·	·
Cc1cc(NC(=O)C(=O)NCCc2ccc(Cl)cc2)c2ccccc2n1	·	-3	·	·	·	·
c1ccc(N2CCCCC2)c(Nc2nc3ccccc3n3cnnc23)c1	1	-7	5	-2	4	6
CCc1c(C)c2ccc(OCC(=O)OC(C)C)c(C)c2oc1=O	0	3	?	-2	4	11
CCCN1CCCc2cc(CCNC(=O)c3ccc(F)cc3)ccc21	·	23	·	·	·	·
